Our source for the Potency, activity change, negative = cytotoxicity and max response values is PubChem BioAssay (NCATS).

Several values for one entry are separate records, joined by “and”; a condition that tells them apart may be missing. Identical values can stand only once. Records with an inconclusive call do not appear. Activity calls are given as the source filed them. Unless noted, calls follow the shape of the dose curve; as a rule, active = well fitted curve in the direction sought with a large enough effect; inconclusive = small, poorly fitted or top-dose-only effect, or another doubt; inactive = no such curve, though single readings can be large; an effect the other way counts as inactive or inconclusive.

Assay [1] can be described thus: Cell Viability - Hek293 (AID 427;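 active = compounds whose dose-response curve shows a full or clear partial loss of cell viability, called from curve shape rather than a numeric limit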;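 also: potency is read from the fitted curve at half-maximal effect; cells exposed to compound for 40 hours at 37 °C before reading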). The note with it: qHTS. The essentials:
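Luminescent ATP read-out (CellTiter-Glo, 20 min RT) after 40 hr compound exposure at 37 °C in complete medium. Signal normalized to DMSO (basal) and 100 uM tamoxifen (100% inhibition); concentration-response fitted with the standard Hill equation to give AC50.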

Assay [2] is described as follows: Cell Viability - N2a (AID 540).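 Also: cells exposed to compound for 40 h at 37 °C; nearly all actives have a fitted effect of over 45% in size.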 Also: potency is read from the fitted curve at half-maximal effect.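 As to activity change, negative = cytotoxicity: plate controls were DMSO alone for no effect and tamoxifen control for full effect.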 The note with it: N2a mouse neuroblastoma cell viability; activity change, negative = cytotoxicity: at 92.2 µM (top of the series). In outline:
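Cytotoxicity was scored as loss of cellular ATP in N2a cells, a mouse neuroblastoma line. Compounds are applied in a qHTS concentration series for 40 hr at 37 °C.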

A short description of assay [3]: Cell Viability - H-4-II-E (AID 543).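 Also: cells exposed to compound for 40 hours; % is scaled to controls: 0 for no effect and ±100 for the full control effect; nearly all actives have a fitted effect of over 35% in size.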 The essentials:
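Cells seeded at 1500 per well and rested 5 hr; compounds added; 40 hr incubation at 37 °C; CellTiter-Glo added, 20 min at room temperature; luminescence read. Hill-equation fits gave AC50.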

A short description of assay [4]: Cell Viability - SH-SY5Y (AID 544).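 Also: cells exposed to compound for 40 hours; nearly all actives have a fitted effect of over 55% in size.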 Also: potency is read from the fitted curve at half-maximal effect.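 As to viability change, negative = cytotoxic: 0% = DMSO alone and -100% = 100 µM tamoxifen.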 The note with it: SH-SY5Y neuroblastoma cell viability; viability change, negative = cytotoxic: at 92.2 µM (top of the series). The essentials:
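Cells were plated at 1500 per well and allowed 5 hr at 37 °C. Compounds were added across a concentration range and incubated 40 hr at 37 °C. CellTiter-Glo was added for 20 min at room temperature before luminescence reading.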

Assay [5] is described as follows: Cell Viability - Renal Proximal Tubule (AID 545).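 Also: cells exposed to compound for 40 hours; 0% = DMSO only and -100% = 100 µM tamoxifen; nearly all actives have a fitted effect of over 40% in size.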 The note with it: renal proximal tubule cells viability, primary cells of rat origin; activity change, negative = cytotoxicity: at 91.7 µM (top of the series). In outline:
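Rat kidney proximal tubule cells, freshly isolated; 1000 cells/well, 5 hr settle, compound 40 hr 37 °C. CellTiter-Glo 20 min RT, luminescence read. AC50 by standard Hill fit.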

A short description of assay [6]: MultiTox-Fluor Cytotoxicity Assay - LYMP1-002 - Dead Cells (AID 960).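 Also: cells exposed to compound for 16 h at 37 °C; 0% = DMSO and 100% = tetraoctylammonium bromide; nearly all actives have a fitted effect of over 60% in size.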 In outline: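 Cells were plated, rested 5 hr, then treated with compound dilution series for 16 hr at 37 C. After adding substrate reagent and 60 min at room temperature, dead-cell protease fluorescence gave concentration-response curves fitted by the Hill equation.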
A short description of assay [7]: Cell Viability - LYMP2-004 (AID 966).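 Also: plate controls were DMSO only for no effect and tetraoctylammonium bromide control for full effect; nearly all actives have a fitted effect of over 65% in size.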 In outline:
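qHTS cytotoxicity: human lymphoblastoid line, 24 hr compound treatment, 37 C, complete medium. Viability read as cellular ATP via luciferase luminescence; tetraoctylammonium bromide served as positive control.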

Assay [8] can be described thus: Cell Viability - LYMP2-005 (AID 967). Also: potency is read from the fitted curve at half-maximal effect. The essentials:
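Steps: seed 2500 LYMP2-005 cells/well, incubate 5 h at 37 C, add compound, incubate 24 h at 37 C, add CellTiter-Glo, wait 30 min at RT, read luminescence. Concentration-response data fitted to Hill equation for AC50.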

The nature of assay [9]: Cell Viability - LYMP2-009 (AID 968).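 Also: 0% = DMSO alone and the full-kill end = tetraoctylammonium bromide at 92 µM; nearly all actives have a fitted effect of over 55% in size.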
Assay [10] can be described thus: Cell Viability - LYMP2-015 (AID 971).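 Also: 0% = DMSO only and full effect = 92 µM tetraoctylammonium bromide; nearly all actives have a fitted effect of over 55% in size.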 In outline: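 Cells are seeded at 2500 per well and incubated 5 hr at 37 C. Compounds are added across a concentration series for 24 hr at 37 C. CellTiter-Glo is added, and luminescence is read after 30 min at room temperature.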
Assay [11] can be described thus: Cell Viability - LYMP2-017 (AID 972).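 Also: cells exposed to compound for 24 hours at 37 °C; nearly all actives have a fitted effect of over 55% in size.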 Also: potency is read from the fitted curve at half-maximal effect. As to activity change, negative = cytotoxicity: % is scaled to controls: 0 for no effect and ±100 for the full control effect. In outline: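 Cytotoxicity is scored as a concentration-dependent drop in cellular ATP in a human lymphoblastoid line after 24 hr treatment at 37 C. Values are AC50s from Hill-equation modelling.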
The nature of assay [12]: Cell Viability - LYMP2-006 (AID 978).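 Also: cells exposed to compound for 24 hours; % is scaled to controls: 0 for no effect and ±100 for the full control effect; nearly all actives have a fitted effect of over 60% in size.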 The essentials: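 qHTS, 1536-well; 2500 cells/well, 5 hr 37 C; cpd 24 hr 37 C; CellTiter-Glo 30 min RT; luminescence. Tetraoctylammonium bromide pos. ctrl. AC50 via Hill eqn.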
Assay [13] can be described thus: qHTS assay for small molecule agonists of retinoid X receptor alpha signaling (AID 588544; calls by dose curve). The note with it: HEK293T RXRa-UAS-bla, beta-lactamase reporter, 18 h; 530 nm emission. (In general: In qHTS, concentration-response curves come from the screen itself.)
Assay [14] deals with Retinoic acid receptor RXR-alpha (Homo sapiens) (UniProt P19793). The description is as above.
Assay [15] has as its target Thyroid hormone receptor beta (Homo sapiens) (UniProt P10828). Description: qHTS assay for small molecule agonists of thyroid hormone receptor beta signaling (AID 588545; calls by dose curve;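 also: 0% = DMSO only and 100% = 10 nM T3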). The essentials: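 Beta-lactamase reporter activity under TR response element control is measured in HEK 293 cells after 18 hrs compound exposure. Signal is ratiometric CCF4 fluorescence, 460/530 nm.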

The nature of assay [16]: qHTS assay for small molecule disruptors of the mitochondrial membrane potential - 1 hr assay (AID 651754; calls by dose curve; also: nearly all actives have a fitted effect of over 35% in size; also: potency is read from the fitted curve at half-maximal effect). The essentials: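 Loss of mitochondrial potential shifts the cationic dye from red mitochondrial aggregates to green cytoplasmic monomers. Cells (HepG2) are treated with compound for 1 hr before a 30 min dye incubation at 37C.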
The nature of assay [17]: qHTS assay for small molecule disruptors of the mitochondrial membrane potential - 5 hr assay (AID 651755; calls by dose curve; also: nearly all actives have a fitted effect of over 40% in size; also: potency is read from the fitted curve at half-maximal effect). In outline:
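Membrane-potential dye readout: red aggregate (540 ex/590 em) versus green monomer (490 ex/535 em) fluorescence after 30 min dye loading, following 5 hr compound exposure at 37C of overnight-plated HepG2 cells.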

Assay [18] can be described thus: qHTS assay for small molecule agonists of the antioxidant response element (ARE) signaling pathway measured by Nrf2-dependant transcriptional activity (AID 720636; active = well fitted curve in the direction sought with a large enough effect in the repeat runs; an effect the other way counts as inactive or inconclusive; also: potency is read from the fitted curve at half-maximal effect). In outline:
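Quantitative HTS format in HepG2 cells stably expressing an ARE-luciferase reporter; 16 hr compound treatment at 37 C, luciferase signal detected with ONE-Glo.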

In assay [19] the target is Nuclear receptor subfamily 1 group I member 2 (Rattus norvegicus) (UniProt Q9R1A7). Put plainly: qHTS assay for small molecule activators of the rat pregnane X receptor (rPXR) signaling pathway (AID 651751; call rule not given here; also: 0% is about no effect). The note with it: rPXR reporter cells, luciferase (One-Glo), 24 h.
Assay [20] in a line: Cell Viability - LYMP2-010 (AID 981). Also: potency is read from the fitted curve at half-maximal effect. The essentials:
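Steps: seed 2500 LYMP2-010 cells per well; incubate 5 hr at 37 C; add compound; incubate 24 hr at 37 C; add CellTiter-Glo, wait 30 min at room temperature; read luminescence. Concentration-response fitted to Hill equation for AC50.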

Chain of Retinoic acid receptor RXR-alpha (Homo sapiens) (P19793 whole entry, looked up): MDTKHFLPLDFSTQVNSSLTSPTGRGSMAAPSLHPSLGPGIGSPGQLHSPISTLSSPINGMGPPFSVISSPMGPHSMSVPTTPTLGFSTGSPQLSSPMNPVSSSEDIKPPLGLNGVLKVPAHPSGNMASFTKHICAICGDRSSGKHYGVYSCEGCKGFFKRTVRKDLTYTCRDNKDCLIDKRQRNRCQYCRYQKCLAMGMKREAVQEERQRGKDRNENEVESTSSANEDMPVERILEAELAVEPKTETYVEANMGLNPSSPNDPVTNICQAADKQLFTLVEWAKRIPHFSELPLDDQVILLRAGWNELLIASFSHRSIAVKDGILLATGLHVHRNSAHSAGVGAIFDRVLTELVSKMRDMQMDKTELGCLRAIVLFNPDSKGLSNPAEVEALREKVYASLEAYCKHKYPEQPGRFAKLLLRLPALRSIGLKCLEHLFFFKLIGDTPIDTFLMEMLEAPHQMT
Chain of Nuclear receptor subfamily 1 group I member 2 (Rattus norvegicus) (Q9R1A7 whole entry, looked up): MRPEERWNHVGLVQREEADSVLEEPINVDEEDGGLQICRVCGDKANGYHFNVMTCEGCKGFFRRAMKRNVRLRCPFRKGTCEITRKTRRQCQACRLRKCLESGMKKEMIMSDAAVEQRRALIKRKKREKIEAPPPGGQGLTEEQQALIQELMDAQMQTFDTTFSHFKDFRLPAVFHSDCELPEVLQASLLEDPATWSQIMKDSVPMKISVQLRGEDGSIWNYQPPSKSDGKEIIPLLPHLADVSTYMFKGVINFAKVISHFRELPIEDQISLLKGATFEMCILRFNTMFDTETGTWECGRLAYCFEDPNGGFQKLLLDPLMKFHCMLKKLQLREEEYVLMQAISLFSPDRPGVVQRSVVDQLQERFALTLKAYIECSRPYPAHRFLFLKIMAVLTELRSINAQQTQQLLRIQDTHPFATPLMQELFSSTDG
Chain of Thyroid hormone receptor beta (Homo sapiens) (P10828 whole entry, looked up): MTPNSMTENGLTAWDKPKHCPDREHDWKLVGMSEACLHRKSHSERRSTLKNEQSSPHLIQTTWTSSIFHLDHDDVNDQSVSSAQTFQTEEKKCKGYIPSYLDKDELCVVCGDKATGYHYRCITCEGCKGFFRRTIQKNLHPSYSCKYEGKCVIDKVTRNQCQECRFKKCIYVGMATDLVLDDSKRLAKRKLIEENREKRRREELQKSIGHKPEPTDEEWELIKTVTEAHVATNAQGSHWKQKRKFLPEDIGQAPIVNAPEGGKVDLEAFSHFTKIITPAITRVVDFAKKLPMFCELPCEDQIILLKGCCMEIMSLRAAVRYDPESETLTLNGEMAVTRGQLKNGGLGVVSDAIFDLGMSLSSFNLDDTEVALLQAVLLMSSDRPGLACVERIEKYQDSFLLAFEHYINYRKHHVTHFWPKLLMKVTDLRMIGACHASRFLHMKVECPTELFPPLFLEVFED

Regarding `CC(=O)CC(=O)Nc1ccccc1`, the Potency in assay [1] is > 92 µM (inactive). Moreover, the activity change, negative = cytotoxicity in [2] is -10.9% (inactive). For the same compound, the Potency result in assay [3], in [4], in assay [5], in assay [6], in assay [7] and in assay [8] was “inactive” in each case. The Potency entry in assay [9], in assay [10], in assay [11], in [12], in assay [14] and in [15] was “inactive” each time. Besides, the Potency entry in assay [16], in [17] and in assay [18] was “inactive” in each case. Also, the max response is 6.79% and 6.65% in [13]; 8.9% (inactive) and 1.01% (inactive) in [19].

Regarding `Oc1cc(Cl)cc(Cl)c1Cl`, the Potency in [2] was 31.6 µM (active). In addition, the Potency result in assay [3], in assay [5], in assay [6], in assay [7], in assay [8] and in assay [10] was “inactive” throughout. Moreover, the Potency entry in assay [11], in assay [12], in assay [20], in assay [14], in assay [15] and in assay [18] was “inactive” throughout. The max response in [13] was 0.211%; in assay [19], 0.309% (inactive).

With `COc1ccc(C)cc1N`, the Potency in assay [1] is > 92 µM (inactive). Besides, in [2], the activity change, negative = cytotoxicity is -14.1% (inactive). Moreover, the Potency entry in assay [3], in [5], in [6], in assay [7], in assay [8] and in assay [9] was “inactive” in each case. Further, the Potency entry in assay [10], in [11], in assay [12], in assay [20], in assay [14] and in assay [16] was “inactive” each time. The Potency result in [17] and in assay [18] was “inactive” each time. Besides, the figures for the max response in assay [13] and in assay [19] were -1.98% and 8.96% (inactive), respectively.

Take `Cc1ccc(O)c(N)c1`: the Potency was > 92 µM (inactive) in assay [1]; 20 µM (active) in assay [4]; 50.1 µM (active) in [8]; 50.1 µM (active) in assay [11]; 39.8 µM (active) in [20]; 29.8 µM (active) in assay [16]. Besides, the results for the Potency in assay [17] and in assay [18] were 33.5 µM (active) and 42.2 µM (active), respectively. The Potency result in assay [5], in assay [6], in assay [14] and in assay [15] was “inactive” in each case. In addition, the max response in assay [13] was 23.6%; in assay [19] it was 12.1% (inactive).

With `CCOc1ccc2nc(N)sc2c1`, the Potency in [1] is > 92 µM (inactive). In addition, the activity change, negative = cytotoxicity in assay [2] was -2.03% (inactive). Besides, the Potency result in [3], in assay [4], in [5], in assay [6], in [7] and in assay [8] was “inactive” throughout. Further, the Potency entry in assay [9], in [10], in assay [11], in [12], in assay [20] and in assay [14] was “inactive” throughout. For the same compound, in [15], the Potency result is “inactive”. The max response in assay [13] was 1.63%.

`O=C1OC(=O)c2ccccc21`: in [1], the Potency was > 92 µM (inactive). The activity change, negative = cytotoxicity in [2] is -28.6% (inactive). For the same compound, the Potency entry in assay [3], in assay [5], in [6], in assay [7], in [8] and in assay [10] was “inactive” throughout. Also, the Potency result in assay [12], in [20], in assay [14], in assay [16], in [17] and in assay [18] was “inactive” throughout. For the same compound, the max response in assay [13] is -8.02%.
